Active and inactive are the calls of the source. Unless noted, no rule for the calls is given here.
Legend:
[1] = anti-His antibody binders, primary screen, artefact control for SMM control protein annotation, biochemical, small-molecule microarray, 635 nm fluorescence (AID 1128); settings: anti-His Alexa647 antibody binding, higher = more signal;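 also: score merges feature fluorescence with signal-to-noise for each printed compound spot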
[2] = test system: Human papillomavirus type 1a E7 protein (residues 1-88); test: HPV1a E7 small-molecule binders, primary screen, biochemical, small-molecule microarray, residues 1-88, 635 nm (AID 1129); settings: small-molecule microarray binding, fluorescence 635 nm; higher = more signal
[3] = biological target: Focal adhesion kinase 1 (Homo sapiens) (UniProt Q05397); test: small-molecule microarray binders of FAK, primary screen, biochemical, 635/667 nm fluorescence, BSA, DTT (AID 1130); settings: PTK2 binding, 635 nm fluorescence, higher = more signal;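 also: composite of spot emission at 667 nm and signal to noise over triplicate slides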
[4] = test system: Fibrinogen (Alexa647-labelled); test: fibrinogen binders on compound microarrays, profiling panel, artefact control for SMM control-protein annotation, biochemical, small-molecule microarray, 635/667 nm fluorescence (AID 1131); settings: fibrinogen-A647 binding fluorescence, higher = more signal;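 also: z-score merges 667 nm fluorescence with per-spot signal-to-noise over triplicate slides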
[5] = biological target: Follistatin (Homo sapiens) (UniProt P19883); test: follistatin binders on small-molecule microarrays, primary screen, biochemical, small-molecule microarray, 635/667 nm fluorescence (AID 1132); settings: FST binding, 635 nm fluorescence, higher = more signal
[6] = biological target: Fibroblast growth factor 2 (Homo sapiens) (UniProt P09038); test: FGF2 binders on small-molecule microarrays, primary screen, biochemical, small-molecule microarray, 635/667 nm fluorescence (AID 1133); settings: small-molecule microarray binding, FGF2, fluorescence 635/667; higher = more signal
[7] = mitochondrial membrane potential change in A549 cells, profiling panel, cell-based, JC-1 fluorescence, basal, 24 h, 100 nL (AID 1138); settings: higher = more signal;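 also: A549 lung adenocarcinoma cells under basal conditions with no added stimulus; test concentration not given here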
[8] = test system: Lefty1; test: Lefty1 binders on small-molecule microarrays, primary screen, biochemical, small-molecule microarray, 635/667 nm fluorescence (AID 1139); settings: small-molecule microarray binding, fluorescence 635/667; higher = more signal
[9] = test system: wheat germ agglutinin (Triticum aestivum), Alexa647-labelled; test: wheat germ agglutinin binders on compound microarrays, profiling panel, artefact control for SMM control-protein annotation, biochemical, small-molecule microarray, 635/667 nm fluorescence (AID 1140); settings: WGA-A647 binding, 635 nm fluorescence, higher = more signal;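 also: score merges 667 nm feature emission with signal to noise over triplicate slides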
[10] = biological target: Luciferin 4-monooxygenase (Photinus pyralis) (UniProt P08659); test: firefly luciferase enzyme inhibitors, primary screen, biochemical, luminescence, purified enzyme, 2006 set (AID 1141); settings: SteadyGlo luminescence, 30 min, higher = more signal, called active from +8 up or from −8 down;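 also: cell-free assay with purified firefly luciferase at 100 ng per well in PBS; test concentration not given here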
[11] = test system: Wnt5a (protein binding on small-molecule microarray); test: Wnt5a binders on small-molecule microarray, primary screen, biophysical, 635/667 nm fluorescence (AID 1142); settings: 635 nm fluorescence, higher = more signal;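 also: fluorescence read at 667 nm with signal to noise per printed feature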
[12] = cell viability in Huh7 cells, primary screen, cytotoxicity control for HCV replication inhibitor project, CellTiter-Glo luminescence, basal, 48 h (AID 1143); settings: Huh7 HCV replicon, higher = more signal, called active from +8 up or from −8 down;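 also: Huh7 hepatoma cells carrying a hepatitis C replication reporter with no stimulus; test concentration not given here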
[13] = P. aeruginosa biofilm formation inhibitors, primary screen, PAO1 strain, BacTiter-Glo luminescence, LB-PBS (AID 1144); settings: 12 h, higher = more signal
[14] = CREB reporter modulators without forskolin, primary screen, cell-based, PC12, CRE-LacZ reporter, unstimulated (AID 1145); settings: no forskolin, luminescence, 4.5 h, higher = more signal, called active from +8 up or from −8 down
[15] = CREB reporter modulators under forskolin, primary screen, cell-based, PC12, CRE-LacZ reporter, forskolin-stimulated (AID 1146); settings: luminescence, 4.5 h, higher = more signal, called active from +8 up or from −8 down;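 also: PC12 cells with 6xCRE LacZ reporter stimulated by forskolin 10 µM; beta-galactosidase reporter signal reflecting CREB driven transcription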
[16] = biological target: Streptavidin (Streptomyces avidinii) (UniProt P22629); test: streptavidin binders on small-molecule microarray, primary screen, artefact control for SMM compound annotation, biophysical, 635/667 nm fluorescence (AID 1147); settings: streptavidin binding, higher = more signal;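 also: signal reflects streptavidin binding to arrayed compounds as a control protein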
[17] = small-molecule binders of probe aInhba, primary screen, biochemical, small-molecule microarray, 635/667 nm fluorescence (AID 1148); settings: higher = more signal;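 also: score merges 667nm spot fluorescence with signal-to-noise for antibody binding to printed compounds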
[18] = biological target: Torsin-1A (Homo sapiens) (UniProt O14656); test: torsin A binders from cell lysate, primary screen, small-molecule microarray, wild-type, 635/667 nm (AID 1149); settings: COS7 hTOR1A-WT lysate, 635 nm fluorescence, higher = more signal
[19] = biological target: Torsin-1A (Homo sapiens) (UniProt O14656); test: small-molecule binders of mutant TOR1A in lysate, primary screen, cell lysate, small-molecule microarray, COS7 lysate, 635/667 nm fluorescence (AID 1150); settings: COS7 hTOR1A mutant lysate, 635 nm fluorescence, higher = more signal;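 also: score pools 667 nm emission and signal to noise measuring lysate protein binding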
[20] = test system: Sonic hedgehog protein (Shh); test: small-molecule binders of Shh protein, primary screen, biochemical, small-molecule microarray, 635/667 nm fluorescence (AID 1151); settings: small-molecule microarray binding, 635 nm fluorescence; higher = more signal;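 also: Shh protein binding to compounds spotted on small-molecule microarray slides; score combines spot fluorescence intensity with signal-to-noise across triplicate slides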

Sequence of Follistatin (Homo sapiens) (P19883 whole entry, looked up): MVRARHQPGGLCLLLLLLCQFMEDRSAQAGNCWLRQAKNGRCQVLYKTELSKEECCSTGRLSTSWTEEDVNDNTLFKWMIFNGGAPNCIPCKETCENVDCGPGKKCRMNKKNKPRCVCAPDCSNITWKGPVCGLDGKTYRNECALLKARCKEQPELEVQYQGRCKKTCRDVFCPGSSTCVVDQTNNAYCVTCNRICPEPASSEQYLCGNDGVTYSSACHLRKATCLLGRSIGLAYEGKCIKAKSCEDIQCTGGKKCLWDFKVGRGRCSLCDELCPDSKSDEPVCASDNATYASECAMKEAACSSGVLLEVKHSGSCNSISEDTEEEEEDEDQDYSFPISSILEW
Sequence of Torsin-1A (Homo sapiens) (O14656 whole entry, looked up): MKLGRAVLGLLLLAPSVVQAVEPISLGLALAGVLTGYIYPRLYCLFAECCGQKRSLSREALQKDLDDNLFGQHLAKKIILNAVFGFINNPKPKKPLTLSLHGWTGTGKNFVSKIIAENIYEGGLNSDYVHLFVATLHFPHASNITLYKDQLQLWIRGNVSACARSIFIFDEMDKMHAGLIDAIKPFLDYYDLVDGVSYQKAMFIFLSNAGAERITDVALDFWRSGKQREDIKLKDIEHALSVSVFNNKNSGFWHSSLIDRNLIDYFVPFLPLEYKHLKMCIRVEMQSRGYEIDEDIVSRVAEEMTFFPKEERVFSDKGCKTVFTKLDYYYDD
Sequence of Luciferin 4-monooxygenase (Photinus pyralis) (P08659 whole entry, looked up): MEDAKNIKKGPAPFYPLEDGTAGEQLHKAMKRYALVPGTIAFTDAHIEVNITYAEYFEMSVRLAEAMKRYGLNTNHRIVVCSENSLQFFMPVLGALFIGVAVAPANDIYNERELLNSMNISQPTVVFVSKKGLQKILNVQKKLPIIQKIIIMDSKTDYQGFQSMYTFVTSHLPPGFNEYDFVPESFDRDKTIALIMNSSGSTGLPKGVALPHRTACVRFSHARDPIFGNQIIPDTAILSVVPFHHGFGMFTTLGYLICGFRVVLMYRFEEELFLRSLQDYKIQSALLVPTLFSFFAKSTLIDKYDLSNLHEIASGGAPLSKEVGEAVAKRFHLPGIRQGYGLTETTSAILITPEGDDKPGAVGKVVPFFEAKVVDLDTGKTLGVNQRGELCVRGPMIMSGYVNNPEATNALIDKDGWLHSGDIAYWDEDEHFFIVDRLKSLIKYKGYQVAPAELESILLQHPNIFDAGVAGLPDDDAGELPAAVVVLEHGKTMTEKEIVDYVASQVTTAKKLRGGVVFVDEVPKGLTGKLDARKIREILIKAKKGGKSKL
Sequence of Streptavidin (Streptomyces avidinii) (P22629 whole entry, looked up): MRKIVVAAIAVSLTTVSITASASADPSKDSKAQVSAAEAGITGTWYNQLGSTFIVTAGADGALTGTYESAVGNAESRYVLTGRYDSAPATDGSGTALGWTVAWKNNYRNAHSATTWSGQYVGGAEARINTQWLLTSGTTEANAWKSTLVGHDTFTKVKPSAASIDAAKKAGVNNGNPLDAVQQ
Sequence of Fibroblast growth factor 2 (Homo sapiens) (P09038 whole entry, looked up): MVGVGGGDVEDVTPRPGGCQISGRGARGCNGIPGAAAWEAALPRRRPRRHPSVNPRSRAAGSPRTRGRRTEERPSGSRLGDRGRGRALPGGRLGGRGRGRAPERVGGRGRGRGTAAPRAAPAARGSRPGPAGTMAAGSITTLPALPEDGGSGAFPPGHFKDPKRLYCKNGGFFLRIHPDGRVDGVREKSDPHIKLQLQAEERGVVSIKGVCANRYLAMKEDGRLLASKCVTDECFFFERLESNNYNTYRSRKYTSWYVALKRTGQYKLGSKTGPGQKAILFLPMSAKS
Sequence of Focal adhesion kinase 1 (Homo sapiens) (Q05397 whole entry, looked up): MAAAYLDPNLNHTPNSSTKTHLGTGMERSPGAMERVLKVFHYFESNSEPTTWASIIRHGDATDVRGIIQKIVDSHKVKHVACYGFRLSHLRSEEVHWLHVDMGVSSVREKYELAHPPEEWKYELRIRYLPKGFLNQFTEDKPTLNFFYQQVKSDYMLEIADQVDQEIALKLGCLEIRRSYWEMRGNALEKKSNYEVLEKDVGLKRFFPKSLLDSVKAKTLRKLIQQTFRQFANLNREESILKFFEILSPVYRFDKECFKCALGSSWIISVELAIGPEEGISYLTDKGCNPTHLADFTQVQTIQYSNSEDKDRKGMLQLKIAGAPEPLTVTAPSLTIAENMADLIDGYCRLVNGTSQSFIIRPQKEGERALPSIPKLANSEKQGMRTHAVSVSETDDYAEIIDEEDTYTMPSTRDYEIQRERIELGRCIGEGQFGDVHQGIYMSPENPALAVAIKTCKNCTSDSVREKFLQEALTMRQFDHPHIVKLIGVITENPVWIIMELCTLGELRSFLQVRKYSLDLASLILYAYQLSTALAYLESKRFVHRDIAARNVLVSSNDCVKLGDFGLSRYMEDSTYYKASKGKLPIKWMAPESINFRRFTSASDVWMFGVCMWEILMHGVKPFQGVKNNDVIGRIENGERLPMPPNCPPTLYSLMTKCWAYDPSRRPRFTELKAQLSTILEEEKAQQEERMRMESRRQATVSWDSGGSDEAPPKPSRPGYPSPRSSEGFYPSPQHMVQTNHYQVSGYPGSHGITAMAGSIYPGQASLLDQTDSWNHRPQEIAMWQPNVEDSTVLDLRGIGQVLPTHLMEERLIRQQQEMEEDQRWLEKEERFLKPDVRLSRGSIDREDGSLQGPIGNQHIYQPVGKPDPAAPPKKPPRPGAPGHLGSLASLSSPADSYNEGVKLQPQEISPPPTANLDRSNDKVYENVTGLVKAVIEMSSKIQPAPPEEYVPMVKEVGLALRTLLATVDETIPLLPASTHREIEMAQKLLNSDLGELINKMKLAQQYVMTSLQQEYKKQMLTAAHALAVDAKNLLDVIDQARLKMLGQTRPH

| Structure (SMILES) | composite z-score [1] | composite z-score [2] | composite z-score [3] | composite z-score [4] | composite z-score [5] | composite z-score [6] | z-score [7] | composite z-score [8] | composite z-score [9] | z-score [10] | composite z-score [11] | z-score [12] | z-score [13] | z-score [14] | z-score [15] | composite z-score [16] | composite z-score [17] | composite z-score [18] | composite z-score [19] | composite z-score [20] |
| --- | --- | --- | --- | --- | --- | --- | --- | --- | --- | --- | --- | --- | --- | --- | --- | --- | --- | --- | --- | --- |
| CC(C)c1ccc(NN2C(C(O)C(c3ccccc3)c3ccccc3)C=CC3C(=O)N(c4ccccc4)C(=O)C32)cc1 (stereo not given) | 0.49 | 1.2 | 0.496 | 0.975 | 1.13 | 0.388 | -1.24 | 0.343 | 0.919 | -0.78 (inactive) | 0.359 | -0.29 (inactive) | -0.281 (inactive) | -0.322 (inactive) | 1.3 (inactive) | 1.3 | 0.246 | 0.792 | 0.936 | -0.0266 |
| COc1ccc(C(O)C2C=CC3C(=O)NC(=O)C3N2Nc2ccccn2)cc1 (stereo not given) | 0.246 | 0.178 | -0.235 | 0.055 | 0.198 | 0.338 | -0.0269 | 0.513 | 0.899 | -1.99 (inactive) | 0.273 | 1.06 (inactive) | -0.727 (inactive) | -0.329 (inactive) | -0.239 (inactive) | -0.0335 | 0.0659 | 0.21 | 0.353 | 0.3 |
| [N-]=[N+]=NCc1ccccc1C[C@]1(C(=O)NCC(O)CO)N=C(c2ccc(OCCCO)cc2)O[C@H]1c1ccccc1 (stereo not given in full) | 0.375 | -0.116 | -0.294 | -0.231 | 0.263 | -0.476 | -0.077 | -1.5 | 0.228 | -0.263 (inactive) | 0.185 | -3.58 (inactive) | 0.55 (inactive) | 1.87 (inactive) | -0.621 (inactive) | 0.236 | 0.109 | 0.381 | 0.777 | -1.52 |
| COc1ccc(NN2C(C(O)c3ccc([N+](=O)[O-])cc3)C=CC3C(=O)N(C4CCCCC4)C(=O)C32)cc1 (stereo not given) | 0.525 | 0.918 | 0.201 | 0.93 | 0.737 | -0.532 | 0.732 | 0.0274 | 1.13 | 0.939 (inactive) | -0.0777 | -0.416 (inactive) | -1.05 (inactive) | -0.667 (inactive) | -0.441 (inactive) | 1.99 | 0.199 | -0.233 | 0.382 | -0.49 |
| C#CCN(CC1=CCCCC1)[C@H](c1ccccc1Br)[C@@H](O)Cc1ccccc1 | 0.646 | -0.0173 | 1.98 | -0.671 | -0.688 | -1.05 | -1.27 | -0.955 | 0.665 | -0.688 (inactive) | -0.0365 | -1.5 (inactive) | 0.0281 (inactive) | 2.21 (inactive) | 0.219 (inactive) | -0.949 | -0.159 | 1.07 | 0.962 | -0.515 |

— PubChem BioAssay
